Source: PubChem BioAssay AID434973 (Sanford-Burnham Center for Chemical Genomics, 2010)
Screen size: about 330,000 compounds; about 4,900 (1.5%) were called active. Many of the other results were omitted from the sample, so actives are more common in it than they were. Unmarked numbers belong to inactive results.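 Rule for the calls: active = inhibition above about 50% at the single test dose (limit read from the data); inactive = the rest.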

These compounds were tested against Sentrin-specific protease 7 (Homo sapiens) (UniProt Q9BQF6) (assay: blockers of human SENP7 peptidase activity – biochemical, luminescence, uHTS, primary screen (AID 434973;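 note: plate controls were DMSO with enzyme for no effect and no enzyme buffer wells for full effect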)). Settings: recombinant SENP7, Z-RLRGG-aminoluciferin luminescence, 40 min; at 5 µM; active compounds read high.

Compound	inhibition
COC(=O)C1(C)NC(c2ccccc2OC)C2C(=O)N(c3ccccc3)C(=O)C21 (centres undefined)	-1.56%
Cc1sc(NC(=O)c2ccc3ncsc3c2)c(C(N)=O)c1C	77.9% (active)
O=C(NC(=S)N1CCN(Cc2ccccc2)CC1)c1ccccc1	2.02%
Cc1ccc(S(=O)(=O)N(C)C)cc1NC(=O)C(C)OC(=O)c1ccc2ccccc2n1 (centres undefined)	6.08%
Cc1nc2nc(COc3ccccc3)[nH]n2c(=O)c1Cc1ccccc1	-6.63%
CSCc1ccc(C(=O)Nc2cc(C)cc(C)c2)cc1	75.3% (active)
Cc1ccc(-n2nc3ccc(NC(=O)/C=C/c4ccco4)cc3n2)cc1C	-3.4%
COc1cc(/C=C2\Oc3ccc(C#Cc4ccc(O)cc4)cc3C2=O)cc(OC)c1	-7.29%
O=C(Nc1ccc(O)cc1)c1ccc(NC(=O)c2ccco2)cc1	-10.1%
Cn1nc(-c2ccccc2)c(-c2nc(-c3ccc(Cl)cc3)no2)c1Cl	1.67%
CCNC(=O)N1CCCC(C(=O)c2ccc(-c3ccccc3)cc2)C1 (centres undefined)	3.16%
CCCC(=O)Nc1nnc(CC(=O)OCC)s1	-2.16%
CN(CC(=O)Nc1ccc(Cl)cc1)CC(=O)Nc1cccc2ccccc12	-3.2%
Cc1cccc(-c2noc(-c3ccc(F)cc3)n2)c1	94.2% (active)
C=CCn1c(SCC(=O)c2c(N)n(C)c(=O)n(C)c2=O)nc2sc(CC)cc2c1=O	-1.46%
COc1cc(C2/C(=C(\O)c3ccc4c(c3)CC(C)O4)C(=O)C(=O)N2Cc2ccco2)ccc1O (centres undefined)	2.43%
Cc1cc(C(=O)Nc2nnc(C3CC3)s2)c(C)s1	77% (active)
COC(=O)c1ccc(COc2ccc(C#N)cc2)o1	0.574%
O=C(/C=C/c1ccco1)NC(=S)Nc1ccccc1Br	-4.36%
O=C(c1ccc(CSc2ccccc2)cc1)N1CCCCCC1	72.6% (active)
COc1ccc(S(=O)(=O)N2CCN(C(=O)c3cc(C)oc3C)CC2)cc1	3.33%
COc1ccc(S(=O)(=O)N2CCOC2CNC(=O)C(=O)NCc2ccc(F)cc2)cc1 (centres undefined)	2.2%
COc1ccc([N+](=O)[O-])cc1NC(=O)c1ccc(N(Cc2ccccc2C)S(C)(=O)=O)cc1	2.86%
c1ccc2[nH]c(-c3nc4ccccc4[nH]3)nc2c1	99.5% (active)
O=C(CN1C(=O)NC(Cc2ccccc2)(Cc2ccccc2)C1=O)NCC1CCCCC1	-0.975%
CC12C(=O)N(c3ccccc3)C(=O)C1C(c1ccccc1)N1CCCN12 (centres undefined)	-4.08%
O=C(O)c1ccc(N=NN2CCOCC2)cc1	-2.47%

Compound	inhibition
COc1ccc(C2/C(=C(/O)c3ccc(OC(C)C)cc3)C(=O)C(=O)N2CCCN2CCOCC2)cc1 (centres undefined)	-3.1%
CCOC(=O)c1ccc(Nc2cc(C)nc3nc(C)nn23)cc1	0.148%
COc1cccc(NC(=O)CCNS(=O)(=O)c2ccc3c(c2)oc(=O)n3C)c1	7.4%
COc1ccc(C(=O)Nc2ccc3nc(N4CCCCC4)cc(C)c3c2)cc1OC	-1.83%
COc1cccc(C(=O)Nc2nnc(S(=O)(=O)N(C)c3ccccc3)s2)c1	2.47%
O=C(Nc1ccccc1)c1nnsc1S(=O)(=O)c1ccc(Cl)cc1	7.61%
CCN1C(=O)c2cccc3c(N)ccc1c23	95.9% (active)
Nc1nc(C23CC4CC(CC(C4)C2)C3)cs1	3.32%
O=c1[nH]c(CN2CCOCC2)nc2cc(Cl)ccc12	10.2%
COc1ccc(-c2cc3ccc(OCc4nn[nH]n4)cc3oc2=O)cc1	51% (active)
Cc1ccc(CSc2nsc(C)c2C#N)cc1	-2.96%
COc1ccccc1C(CNC(=O)c1cccc(S(=O)(=O)Nc2ccc(F)cc2)c1)N(C)C (centres undefined)	-6.57%
CCOc1ccc(C(=O)Nc2cccc(-c3ccc4nncn4n3)c2)cc1	-7.35%
O=C(Oc1ccc(-c2nc(-c3ccccn3)no2)cc1)c1ccccc1	99.8% (active)
CCC1C=C(c2ccccc2)C=CN=C1N(CC)CC (centres undefined)	2.68%
Nc1c(C(=O)c2cccs2)sc2nsc(SCCN3CCCCC3)c12	9.3%
CCC1(CC)NC(=O)N(Cc2nc3ccccc3s2)C1=O	-4.41%
O=[N+]([O-])c1ccc(N/N=C2/CCCCC2c2ccccn2)c([N+](=O)[O-])c1 (centres undefined)	-1.83%
CN(CCO)c1ccc(/C=N/Nc2nncc3ccccc23)cc1	93% (active)
COc1ccc(CNC(=O)Cc2ccc(-c3ccccc3)cc2)cc1OC	-4.04%
COc1ccc(C(=O)O/N=C(\N)c2ccccn2)cc1[N+](=O)[O-]	10.4%
CC(C)Cc1ccc(S(=O)(=O)N2CCN(C(=O)c3ccco3)CC2)cc1	3.59%
O=C(c1cnn(-c2ccc(Cl)cc2)c1)c1ccccc1O	93.1% (active)
COCOc1cc(O)c(C(=O)/C=C/c2ccc(OCOC)c(OCOC)c2)c(OCOC)c1	6.61%
CN(c1ccc2nc3ccccc3c(=O)n2n1)C1CCCCC1	93.7% (active)
Cc1ccccc1N1CC(c2nc3ccccc3[nH]2)CC1=O (centres undefined)	4.87%
Clc1ccc(Nc2nc(-c3cccs3)cs2)nc1	11%
